Structures are written as SMILES. About 83,000 compounds went through this panel and 20% of them were active in at least one assay; those are over-represented in the sample as a whole.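 Results are percent growth after 48 hours of single-concentration exposure. 100 means growth as in untreated cells, lower positive values show inhibition; negative values down to -100 show cell death.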 Activity calls are given as the source filed them. Rule for the calls: active = growth percent below 10; inactive = the rest.

In this assay the test system is CAKI-1 renal. The assay can be described thus: NCI-60 one-dose screen, 48 h (100 = growth as untreated, 0 = no growth, -100 = all killed). The conditions noted are these: 10 µM unless noted.
As to `Nc1cc2nc3ccccc3sc-2cc1=O`, the growth was 56.3% (inactive).

`C#Cc1nc(Nc2cc(C)[nH]n2)c2ccccc2n1`: the growth was -70% (active).

Take `CCOC(=O)c1nc(Nc2cc(C)[nH]n2)c2ccccc2n1`: the growth is 37.7% (inactive).

With `O=C(/C=C/c1ccc(Cl)cc1)/C=C/c1cc2ccccc2[nH]c1=O`, the growth is 108% (inactive).

For `CCOC(=O)c1ccc2c(c1)nc(/C=C/c1ccc(Cl)cc1)n2-c1cc(C(C)(C)C)[nH]n1`, the growth was 92.3% (inactive).

As to `CC(=O)OCC(=O)C1CCC=CC1OC(C)=O` (stereo not drawn), the growth is 93.4% (inactive).

For the molecule `COc1cc(C2CC(=O)c3c(C)nn(-c4nc5ccccc5[nH]4)c3C2)cc(OC)c1OC` (stereo not drawn), the growth was 101% (inactive).

Turning to `CC1(C)OCC2OC3(C(=O)O)OC(C)(C)OC3C2O1` (stereo not drawn), the growth is 103% (inactive).

On to `COc1ccc(C(=O)c2sc3nc(-c4ccccc4OC)ccc3c2N)cc1OC`, for which the growth was 62.4% (inactive).

Turning to `COc1ccc(C(=O)c2sc3nc4c(cc3c2N)CCCC4)cc1OC`, the growth was 57.9% (inactive).

`Cc1ccc2c(NCCCN(C)C)c3c(C)nn(C)c3nc2c1`: the growth was 14.5% (inactive).

On to `Cc1ccc(NC(=O)c2sc3nc4c(cc3c2N)C(=O)CCC4)cc1C`, for which the growth was 35.7% (inactive).

Take `COc1c(C2CC(=O)Nc3c2cnn3Cc2ccco2)cc2c(c1OC)OCO2` (stereo not drawn): the growth is 36.9% (inactive).

Regarding `Cc1ccn2c(-c3csc(Nc4cccc(O)c4)n3)c(C)nc2c1`, the growth was 80.6% (inactive).

For the molecule `NC(CC(=O)O)C(=O)OCc1ccccc1` (stereo not drawn), the growth was 79.9% (inactive).

Consider `O=C1Nc2ccc(Br)cc2C12CC(c1ccccc1)=NN2` (stereo not drawn), for which the growth is 51.5% (inactive).

As to `Cc1cc(Nc2nc(N3CCNCC3)nc3ccccc23)n[nH]1`, the growth is 20.1% (inactive).

Regarding `CCc1ccccc1NC(=O)c1sc2nc3c(cc2c1N)C(=O)CCC3`, the growth is 29.9% (inactive).

Regarding `CCOC(=O)N1CCN(c2nc(Nc3cc(C)[nH]n3)c3ccccc3n2)CC1`, the growth is 20.8% (inactive).

As to `CN1CCCCC1CCN1c2ccccc2Sc2ccc(Cl)cc21` (stereo not drawn), the growth is 59.9% (inactive).

Turning to `COc1c(Cl)cc(Cl)cc1Cl`, the growth was 126% (inactive).

Regarding `Cc1cc(Nc2nc(N3CCOCC3)nc3ccccc23)n[nH]1`, the growth was 9.88% (active).

In the case of `COc1ccc(C2CC(=O)Nc3c2c(C)nn3-c2nc3ccccc3[nH]2)cc1` (stereo not drawn), the growth was 101% (inactive).

Consider `COc1cc(-c2cc(-c3nc4ccc(Cl)cc4[nH]3)[nH]n2)cc(OC)c1OC`, for which the growth is 35.1% (inactive).

As for `Cc1noc(C)c1-c1cc(O)cc(C(O)c2ccccc2)c1` (stereo not drawn), the growth is 23.8% (inactive).

For the molecule `COc1ccc(-c2nc(Nc3cc(C)[nH]n3)c3ccccc3n2)cc1`, the growth is 15.9% (inactive).

With `Cc1cc(Nc2nc(-c3cccnc3)nc3ccccc23)n[nH]1`, the growth is 2.35% (active).

Consider `CC#Cc1nc2ccccc2c(=O)[nH]1`, for which the growth was 54.5% (inactive).

As to `O=C(Nc1ccc(F)cc1)Nc1ccc(CCO)cc1`, the growth is 103% (inactive).

Regarding `CCCCNC(=O)NS(=O)(=O)c1ccc(N2N=C(c3cc(C)ccc3C)CC2c2cc(OC)c(OC)c(OC)c2)cc1` (stereo not drawn), the growth was 39% (inactive).

In the case of `COc1cc(C2C(C(=O)c3cccs3)=C(O)C(=O)N2CCN2CCOCC2)cc(OC)c1OC` (stereo not drawn), the growth is 101% (inactive).

With `NCc1cn2cc(Cl)sc2n1`, the growth is 102% (inactive).

Regarding `CCCCCCCCCCCCN1CCCC(C)C1` (stereo not drawn), the growth is 68.7% (inactive).

In the case of `O=c1c2cccc3c(Nc4ccccn4)ccc(c32)c2nc3ccccc3n12`, the growth is 51.8% (inactive).

As for `Cc1ccc(S(=O)(=O)N(CCc2ccc(Cl)cc2)S(=O)(=O)c2ccc(C)cc2)cc1`, the growth is 72.8% (inactive).

Consider `O=C(N/N=C/c1ccc(O)cc1O)c1cccnc1`, for which the growth was 13.4% (inactive).

As for `CNC(=S)N/N=C/CSC/C=N/NC(=S)NC`, the growth is 98.7% (inactive).

As to `COc1ccc(-c2c(C)noc2-c2ccc(O)cc2O)cc1`, the growth was 95.8% (inactive).

For the origin of these results see PubChem BioAssay (NCI).
